Assay outcomes deposited in PubChem BioAssay by National Center for Advancing Translational Sciences (NCATS).
Hits are enriched below; roughly 5.2% of the tested compounds scored in any of these assays.
IDH1 R132H inh: inhibitors of human mutant IDH1 R132H | AID 602179 | O75874 | IDH1-R132H enzyme, NADPH consumption, diaphorase/resazurin fluorescence | Potency, µM (titrated, usually from 76.6 µM), actives largely listed as inhibitors | 0.093% of 390,000 active; note: nearly all actives have a fitted effect of over 65% in size
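IDH1-R132H (0.5 ug/mL) preincubated 30 min with compound, then NADPH (0.016 mM) and alpha-KG (2 mM) added; 80 min at RT, pH 7.5. Remaining NADPH coupled via diaphorase/resazurin to fluorescence (540/590 nm); concentration-response curves normalized to no-enzyme control.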
TrxR1 inh: inhibitors of rat thioredoxin reductase 1; O89049; recombinant rTrxR1, NADPH fluorescence consumption, selenite substrate; Potency, µM (doses to about 114 µM), actives largely listed as inhibitors; 1% of 390,000 active; AID 588453; note: nearly all actives have a fitted effect of over 65% in size
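Rat TrxR1 (90 nM in the dispensed reagent) was pre-reduced with 400 uM NADPH for 5 min at room temperature, then incubated with compound for 15 min. After 400 uM selenite was added, NADPH fluorescence (Ex 340/Em 450 nm) was followed for 8 min.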
Sfp inh: Sfp phosphopantetheinyl transferase inhibition; Q9F4F7; Biochemical Sfp PPTase activity, qHTS; Potency, µM, usual class: inhibitors; 3.5% of 310,000 active;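 note: the enzyme is Sfp with the accession as filed and its product quenches rhodamine fluorescence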
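Sfp 15 nM + cpd, 15 min RT; start w/ rhodamine-CoA 5 uM, BHQ-2-YbbR 12.5 uM (final); 50 mM Hepes pH 7.6, 10 mM MgCl2, 0.01% NP-40, 0.01% BSA; read 525/598 nm at 0 and 30 min.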
TrxR1 substrate: substrates of rat thioredoxin reductase 1; 0.01% of 390,000 active; AID 588456; Potency, µM (doses to about 114 µM); purified TrxR1 substrate turnover, NADPH consumption readout; note: nearly all actives have a fitted effect of over 50% in size
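Rat TrxR1, dispensed at 90 nM, was prereduced with 400 uM NADPH (final) for 5 min at ~22 deg C, then incubated with compound 15 min before 400 uM selenite. A first-read NADPH fluorescence drop versus no-compound background flagged substrates.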
PLK1 PBD block: PLK1 (human) polo-box domain binding inhibition. P53350. Plk1 PBD binding of FITC phosphopeptide, fluorescence polarization. Potency, µM, hits mostly inhibitors. 2.8% of 360,000 active. AID 720504; note: series mostly up to about 57 µM; nearly all actives have a fitted effect of over 65% in size
VDR inhibitor: inhibitors of human vitamin D receptor | VDR-SRC2-3 peptide fluorescence polarization, 2 h | 0.93% of 400,000 active | Potency, µM, actives largely listed as inhibitors
Target sequence (P11473 whole entry, looked up): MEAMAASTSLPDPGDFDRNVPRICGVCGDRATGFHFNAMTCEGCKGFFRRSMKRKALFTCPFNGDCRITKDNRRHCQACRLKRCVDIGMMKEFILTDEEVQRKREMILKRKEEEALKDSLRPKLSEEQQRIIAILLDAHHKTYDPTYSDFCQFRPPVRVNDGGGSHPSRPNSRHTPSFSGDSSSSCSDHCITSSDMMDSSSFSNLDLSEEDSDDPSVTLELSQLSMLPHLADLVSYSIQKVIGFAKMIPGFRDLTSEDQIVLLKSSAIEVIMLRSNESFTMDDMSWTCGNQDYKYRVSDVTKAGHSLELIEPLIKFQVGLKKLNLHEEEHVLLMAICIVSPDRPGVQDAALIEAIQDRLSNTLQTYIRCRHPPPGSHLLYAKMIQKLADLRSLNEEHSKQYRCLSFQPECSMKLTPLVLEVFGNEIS
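VDR–SRC2-3 interaction, FP format. Cmpds 23 nl via pintool, brief spin, 2 h ambient incubation.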
A number is an active result; ! = not active in a repeat. Calls come from the whole dose curve; as a rule, active = well fitted curve in the direction sought with a large enough effect; inconclusive = small, poorly fitted or top-dose-only effect, or another doubt; inactive = no such curve, though single readings can be large; an effect the other way counts as inactive or inconclusive.

`COc1ccc(N/N=C(/C(N)=O)C2=NC(C)(C)Cc3ccccc32)cc1` gave IDH1 R132H inh inactive, TrxR1 inh inactive, Sfp inh 28µM, TrxR1 substrate inactive, PLK1 PBD block inactive and VDR inhibitor inactive.
Screening C=CCN1CCN(c2nc3ccccc3nc2C#N)CC1 returned Sfp inh 56µM! and VDR inhibitor 35µM.
For Oc1ccc(C(=S)N2CCCCCC2)cc1 the results were IDH1 R132H inh inactive, TrxR1 inh inactive, Sfp inh 56µM, TrxR1 substrate inactive, PLK1 PBD block inconclusive and VDR inhibitor inactive.
COc1cc(OC)c(OC)cc1/C=N/n1c(COc2ccccc2)n[nH]c1=S was read as IDH1 R132H inh inactive, TrxR1 inh inactive, Sfp inh 45µM, TrxR1 substrate inactive, PLK1 PBD block 27µM and VDR inhibitor inactive.
`COC(=O)[C@H]1C[C@@H]1[C@H](NS(=O)(=O)c1ccccc1)c1ccccc1` gave IDH1 R132H inh inactive, TrxR1 inh inactive, Sfp inh 71µM!, TrxR1 substrate inactive, PLK1 PBD block inactive and VDR inhibitor inactive.
For COc1ccc2c(c1)sc1nc(-c3ccccc3)cn12 the results were IDH1 R132H inh inactive, TrxR1 inh inactive, Sfp inh 50.1µM, TrxR1 substrate inactive, PLK1 PBD block inactive and VDR inhibitor inactive.
C/C(=N\NC(=O)c1ccccn1)c1ccc(Cl)cc1 was read as IDH1 R132H inh inconclusive, TrxR1 inh inactive, Sfp inh 89.1µM, TrxR1 substrate inactive, PLK1 PBD block inactive and VDR inhibitor inactive.
For CCN1CCN(C(=O)/C=C/c2ccc(C)o2)CC1 the results were IDH1 R132H inh inactive, TrxR1 inh inactive, Sfp inh 39.8µM, TrxR1 substrate inactive, PLK1 PBD block inactive and VDR inhibitor inactive.
Screening CC(=O)NC1CCCC1C#N (configuration not stated) returned TrxR1 inh inactive and TrxR1 substrate inactive.
`O=C(CCNC(=O)c1ccccc1)Nc1cccnc1` gave IDH1 R132H inh inactive, TrxR1 inh inactive, Sfp inh inactive, TrxR1 substrate inactive, PLK1 PBD block 26.7µM and VDR inhibitor inactive.
Screening O=C(COc1ccc2cc(-c3ccccc3)c(=O)oc2c1)NCC1CCC(C(=O)O)CC1 (configuration not stated) returned IDH1 R132H inh inactive, TrxR1 inh 31.6µM, Sfp inh inactive, TrxR1 substrate inactive, PLK1 PBD block inactive and VDR inhibitor inactive.
CC1(C)Cc2c(cnn2-c2ccc(F)cc2)C(NC(=O)C2=NNC(=O)CC2)C1 (configuration not stated) was read as IDH1 R132H inh inactive, TrxR1 inh inactive, Sfp inh inactive, TrxR1 substrate inactive, PLK1 PBD block 3µM and VDR inhibitor inconclusive.
`COc1ccc(CN2C(=O)c3cccnc3C2Nc2ccc(OC)c(Cl)c2)cc1` (configuration not stated) gave IDH1 R132H inh inactive, TrxR1 inh inactive, Sfp inh inactive, TrxR1 substrate inactive, PLK1 PBD block inactive and VDR inhibitor inactive.
CCc1ccc(NS(=O)(=O)c2ccc3oc(=O)c4ncn(CC)c4c3c2)cc1 was read as IDH1 R132H inh inactive, TrxR1 inh inactive, TrxR1 substrate inactive and VDR inhibitor inactive.
`CCc1c2c(nc3cccc(OC)c13)OC(CC)C2` (configuration not stated) gave Sfp inh inactive.
For Cc1ccccc1Nc1oc(-c2ccccc2)nc1-c1cccs1 the results were Sfp inh inactive and VDR inhibitor inactive.
Screening COc1ccc2cc1Oc1ccc(cc1)CC1c3c(cc4c(c3Oc3cc5c(cc3OC)CCN(C)C5C2)OCO4)CCN1C (configuration not stated) returned Sfp inh inactive and VDR inhibitor inactive.
For Cc1c(Cl)ccc2c(C(N)=O)cc(-c3ccccn3)nc12 the results were IDH1 R132H inh inactive, TrxR1 inh inactive, Sfp inh inactive, TrxR1 substrate inactive, PLK1 PBD block inactive and VDR inhibitor inactive.
CCC(=O)Nc1cc(C(F)(F)F)ccc1N1CCOCC1 was read as IDH1 R132H inh inactive, TrxR1 inh inactive, Sfp inh inactive, TrxR1 substrate inactive, PLK1 PBD block inactive and VDR inhibitor inactive.
C#CCN(C[C@@H]1[C@@H](OC(=O)NC2CC2)[C@@H](OC(=O)NC2CC2)CN(C(=O)OC(C)C)N1C(=O)OC(C)C)S(=O)(=O)c1ccc(C)cc1 was read as IDH1 R132H inh inactive and PLK1 PBD block 21µM.
`Cc1cc(C)cc(OC(=O)C23CCC(C)(C(=O)O2)C3(C)C)c1` (configuration not stated) gave IDH1 R132H inh inactive, TrxR1 inh inactive, Sfp inh inactive, TrxR1 substrate inactive, PLK1 PBD block inactive and VDR inhibitor inactive.
For CCCCCCn1cc(CN2CC(N3CCCCC3)CS2(=O)=O)nn1 (configuration not stated) the results were PLK1 PBD block inactive.
O=C1CN(c2ccccc2)C(=S)N1C(=O)c1ccc(Br)cc1 was read as IDH1 R132H inh inactive, TrxR1 inh inactive, Sfp inh inactive, TrxR1 substrate inactive, PLK1 PBD block 24µM and VDR inhibitor inconclusive.
`CNc1sc(C(=O)c2ccc(F)cc2)c(N)c1-c1nc2ccccc2s1` gave IDH1 R132H inh inactive, TrxR1 inh inactive, Sfp inh inactive, TrxR1 substrate inactive, PLK1 PBD block 21.2µM and VDR inhibitor inactive.
For COc1ccccc1/C=C1/C(=O)ON=C1C the results were IDH1 R132H inh inactive, TrxR1 inh inconclusive, Sfp inh inactive, TrxR1 substrate inactive, PLK1 PBD block 4.74µM and VDR inhibitor 50.1µM.
For Clc1ccccc1-c1nc(Nc2ccncc2)c2ccccc2n1 the results were Sfp inh inactive and VDR inhibitor 35.5µM.
Cc1onc(-c2ccccc2Cl)c1C(=O)N1CC(C)OC(C)C1 (configuration not stated) was read as IDH1 R132H inh inactive, TrxR1 inh inactive, Sfp inh inactive, TrxR1 substrate inactive, PLK1 PBD block 30µM and VDR inhibitor inconclusive.
`CN(C)CCCNc1cc(C(C)(C)C)nc2c(-c3ccccc3)cnn12` gave IDH1 R132H inh inactive, TrxR1 inh inactive, Sfp inh 50.1µM, TrxR1 substrate inactive, PLK1 PBD block inactive and VDR inhibitor inactive.
`O=C(Oc1nsnc1N1CCOCC1)c1ccccc1` gave IDH1 R132H inh inactive, TrxR1 inh inactive, Sfp inh inactive, TrxR1 substrate inactive, PLK1 PBD block 23.8µM and VDR inhibitor inactive.
Screening Cc1ccc2ncc(C)c(/C=C/c3ccc(N(C)C)cc3)c2c1 returned TrxR1 inh inactive and TrxR1 substrate inactive.
`CSc1ccc(CCNC(=O)NCc2noc3ccccc23)cc1` gave IDH1 R132H inh inactive, TrxR1 inh inactive, TrxR1 substrate inactive and VDR inhibitor inactive.
